CYP2C9 inhib = inhibitors of human CYP2C9; P11712; CYP2C9 Supersomes, luciferin-H conversion, luminescence; inhibition, % at 5 µM; 96,000 compounds, 20% hits; AID 777;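 active means blocking of liver enzyme CYP2C9 beyond about 50% at 5 µM, limit read from the data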
CYP2C19 inh = human CYP2C19 inhibition. inhibition, % at 5 µM. AID 778. P33261. 96,000 compounds, 21% hits. CYP2C19 Supersomes, luciferin-H EGE luminescence, 30 min;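 active means CYP2C19 inhibition above a set limit at 5 µM in the primary screen, cut at about 50% in these data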
CYP2C9 act = increases human cytochrome P450 2C9 activity. AID 1024. 96,000 compounds, 1.4% hits. P11712. recombinant CYP2C9, luciferin-H conversion, luminescence; active compounds read high; factor 1 = untreated enzyme, 0 = blocked. activation factor at 5 µM;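 active means activation factor of 2 or more for CYP2C9 at a 5 µM dose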
Pyk2 oligo antag = blocks oligomerization of human Pyk2 in cells. Q14289. Q293 cells, Pyk2 FERM NanoBiT luminescence; active compounds read low. z-score (the deposit names both 25 µM and 10 µM). 99,000 compounds, 0.83% hits;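 active means Z-score of -3 or lower, scaled per plate to the spread of control and sample wells; inactive means z-score above -3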;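 further: negative z-score means lost luminescence so less FERM oligomerization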
Target sequence (Q14289 whole entry, looked up): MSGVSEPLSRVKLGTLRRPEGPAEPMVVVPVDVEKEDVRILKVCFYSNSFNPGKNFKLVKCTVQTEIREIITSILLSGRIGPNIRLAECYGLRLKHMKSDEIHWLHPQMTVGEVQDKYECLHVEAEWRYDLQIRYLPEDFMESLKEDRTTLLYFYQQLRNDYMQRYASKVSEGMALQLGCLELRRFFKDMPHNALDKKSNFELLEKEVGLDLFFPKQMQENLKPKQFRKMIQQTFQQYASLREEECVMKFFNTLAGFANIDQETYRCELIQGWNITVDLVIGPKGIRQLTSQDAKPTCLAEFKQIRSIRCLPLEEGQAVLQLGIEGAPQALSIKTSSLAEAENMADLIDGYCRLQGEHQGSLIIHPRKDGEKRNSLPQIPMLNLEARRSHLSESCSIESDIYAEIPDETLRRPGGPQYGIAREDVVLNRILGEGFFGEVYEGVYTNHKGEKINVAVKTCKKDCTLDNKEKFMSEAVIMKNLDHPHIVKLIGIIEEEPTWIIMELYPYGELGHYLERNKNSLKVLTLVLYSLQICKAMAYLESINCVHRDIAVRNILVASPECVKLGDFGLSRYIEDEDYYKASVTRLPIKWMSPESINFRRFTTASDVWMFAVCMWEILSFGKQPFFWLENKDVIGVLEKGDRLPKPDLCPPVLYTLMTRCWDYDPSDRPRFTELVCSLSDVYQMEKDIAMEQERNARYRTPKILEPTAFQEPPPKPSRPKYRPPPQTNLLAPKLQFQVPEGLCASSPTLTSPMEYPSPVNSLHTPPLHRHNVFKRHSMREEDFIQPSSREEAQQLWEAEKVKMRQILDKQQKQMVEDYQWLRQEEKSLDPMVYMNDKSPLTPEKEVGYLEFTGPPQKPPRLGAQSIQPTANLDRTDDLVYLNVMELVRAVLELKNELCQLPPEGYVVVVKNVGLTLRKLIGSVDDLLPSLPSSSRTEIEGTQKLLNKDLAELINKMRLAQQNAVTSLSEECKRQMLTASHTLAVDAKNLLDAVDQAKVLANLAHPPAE
CYP2C19 activ = cytochrome P450 2C19 (human) activation. P33261. recombinant CYP2C19, luciferin-H EGE luminescence; active compounds read high; 0 = fully inhibited enzyme, 1 = untreated enzyme. activation factor at 5 µM. 96,000 tested, under 10 active. AID 1025;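 active means activation factor of at least 2 at 5 µM in the primary screen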
Numbers stand for hits; i = inactive; nt = no result given. Shown are actives, neighbours in structure and some others; about 28% of the full set was active somewhere.

SMILES	CYP2C9 inhib	CYP2C19 inh	CYP2C9 act	Pyk2 oligo antag	CYP2C19 activ
Cc1cc(NC(=O)CSc2nnc(-c3ccco3)n2Cc2ccccc2)no1	nt	nt	nt	i	nt
COc1ccccc1NS(=O)(=O)c1cccc(NC(=O)c2nc3nc(C)cc(C)n3n2)c1	i	i	i	i	i
COc1cccc(S(=O)(=O)Nc2ccc(C(=O)NCc3ccco3)cc2)c1	98	61	i	i	i
CCCC1CCC(C(=O)Nn2cnc3ccccc3c2=O)CC1 (stereo not drawn)	56	58	i	i	i
COCCCNC(=O)COc1ccc(S(=O)(=O)Nc2ccccc2)cc1	i	i	i	i	i
N#Cc1c(N)nc(SCc2ccccn2)c(C#N)c1-c1cccs1	i	i	i	-3.8	i
O=C(C(Cl)Cl)N1c2ccccc2OCC1c1ccccc1 (stereo not drawn)	75	78	i	i	i
CCNc1nc(NC(C)C)nc(OCCNS(=O)(=O)c2cc(C)ccc2C)n1	i	i	i	i	i
CCCCCCn1c(-c2ccco2)nc2oc3cc(OC)ccc3c(=O)c2c1=O	90.2	93.2	i	i	i
CCCOc1ccc(N2C(=O)CC(NCc3ccncc3)C2=O)cc1 (stereo not drawn)	67	68	i	i	i
COc1ccc(C(C)=O)cc1COC(=O)c1ccc(S(=O)(=O)N2CCOCC2)cc1	93.9	51.4	i	i	i
COc1ccc(C(=O)NCCSCc2ccco2)cc1OC	i	i	i	i	i
Cc1cccnc1NC(=O)C1CCCN(S(=O)(=O)c2ccc3c(c2)oc(=O)n3C)C1 (stereo not drawn)	i	i	i	nt	i
COc1ccc(S(=O)(=O)N2CCCC2C(=O)Nc2ccc(O)cc2)cc1 (stereo not drawn)	i	i	i	nt	i
Clc1ccc(CSc2nncn2-c2ccccn2)cc1	i	68.4	i	i	i
CCOc1ccccc1N1Cc2ccccc2C1	i	i	i	i	i
CCCn1c(=O)n(C)c(=O)c2c(SCC(=O)NCc3ccco3)nc(C3CC3)nc21	59	i	i	i	i
Cc1nnc(NC(=O)C2CCCN(S(=O)(=O)c3ccccc3C(F)(F)F)C2)s1 (stereo not drawn)	62.0	51.4	i	i	i
COCCN1CN(S(=O)(=O)c2ccc(Cl)cc2)c2nc3ccccc3nc21	51.1	94.0	i	i	i
O=C(CSc1nccn1-c1ccccc1)Nc1ccc2c(c1)OCO2	74	87	i	i	i
O=C(NCC1CCCO1)C1CCC(=O)N1Cc1ccccc1Cl (stereo not drawn)	i	i	i	i	i
Brc1cc2c(cc1Cn1c(-c3cncs3)nc3ccccc31)OCO2	i	i	i	i	i
COc1ccc(C2c3c(oc4ccccc4c3=O)C(=O)N2c2ccccn2)cc1 (stereo not drawn)	i	i	i	nt	i
COc1ccc(C(=O)NN2CC(O)=C(c3nc4ccccc4n3C)C2=N)cc1OC	nt	nt	nt	i	nt
CCOC(=O)C1C(=O)NC(c2ccccc2)=NC1c1ccccc1 (stereo not drawn)	i	i	i	i	i
SMILES	CYP2C9 inhib	CYP2C19 inh	CYP2C9 act	Pyk2 oligo antag	CYP2C19 activ
COc1cc(C2C(C#N)=C(N)Oc3cc(O)ccc32)cc2c1OCO2 (stereo not drawn)	91	93	i	i	i
CCOc1ccc(C2C=C(c3ccc(C)cc3)Nc3ncnn32)cc1 (stereo not drawn)	i	i	i	nt	i
CC(C)CCN1C(=O)c2ccc(C(=O)NCC3CCCO3)cc2C1=O (stereo not drawn)	81	79	i	i	i
CC(C)NC(=O)c1onc(CSc2ccc(F)c(F)c2)c1C(=O)O	76	i	i	nt	i
FC(F)(F)C1=CC(c2ccccc2)=NCCN1	i	i	i	i	i
COc1cc(C2C(C#N)=C(N)Oc3cc(N(C)C)ccc32)cc2c1OCO2 (stereo not drawn)	55	51	i	i	i
CSc1ccc(CNCCCN(C)C)cc1	nt	nt	nt	i	nt
COc1cc2c(cc1OC)C1=C(C#N)CN(C3CCCCC3)CN1CC2	52.2	68.3	i	nt	i
O=C(Nc1ccccc1C(=O)OCc1nnc(-c2ccccc2)o1)c1ccco1	95.3	75.7	i	i	i
N#Cc1c(NC(=O)CCN2C(=O)c3ccccc3C2=O)oc(-c2ccccc2)c1-c1ccccc1	82	i	i	i	i
CCN1CCN(c2nc3c(c(=O)[nH]c(=O)n3C)n2CCCSc2ncccn2)CC1	i	i	i	i	i
CCCCn1nc2cc(C(=O)NCc3ccccc3OC)ccc2c1OCC	56	i	i	nt	i
O=[N+]([O-])c1ccc2c(c1)C(N1CCOCC1)/C(=C/COc1ccc3ccccc3c1Br)O2 (stereo not drawn)	i	52	i	i	i
COCCn1c(N2CCN(c3ccc(OC)cc3)CC2)nc2c1c(=O)n(C)c(=O)n2C	59.2	i	i	i	i
O=C(O)c1ccc(NS(=O)(=O)c2cc(Cl)ccc2Cl)cc1O	i	i	i	i	i
CCOC(=O)N1CCC(c2cc(=O)n3[nH]cc(C(=O)OC)c3n2)CC1	62	i	i	nt	i

High-throughput results: PubChem, Sanford-Burnham Center for Chemical Genomics
